# PubChem BioAssay AID686978 (National Center for Advancing Translational Sciences (NCATS), 2013)
# Screen size: about 420,000 compounds; about 64,000 (15%) were called active. About 27% were inconclusive and are not listed. The call rests on the fitted dose curve; in most records, active means well fitted inhibition curve with a large enough effect; inconclusive means small, poorly fitted or top-dose-only effect; inactive means flat fitted curve, though single readings scatter. A selection follows. A call without a number means that no potency is given here.
# Test: qHTS for Inhibitors of human tyrosyl-DNA phosphodiesterase 1 (TDP1): qHTS in cells in absence of CPT; further: nearly all actives have a fitted effect of over 55% in size
# Details: DT40 Tdp1-/- hTDP1 cells, no CPT, ATP luminescence, 48 h; activity change, negative = growth inhibition: at 46.2 µM (top of the series)
# Method in brief: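 Growth kinetics read by CellTiter-Glo luminescence after ≥48 hr at 37 °C. Cells: DT40 Tdp1-/- stably carrying human TDP1, 400 per well, compound exposure in the absence of CPT (DMSO vehicle).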
# Potency means the concentration at half of the fitted maximal effect.
row,SMILES,Potency
1,COc1ccc(C(=O)N(C)CC(O)c2ccccc2)cc1OC1CCN(C(C)=O)CC1 (stereo not given),inactive
2,N#CCC(=O)NC1CCC(CC2CCC(NC(=O)CC#N)CC2)CC1 (stereo not given),inactive
3,Cc1ccc(NC(=O)C2(N3CCC3=O)CCCCC2)cc1,inactive
4,CCN(CC)N=Nc1cccc(NC(C)=O)c1,3.26 µM (active)
5,COc1cccc(NC(=O)CCNS(=O)(=O)c2ccc3c(c2)oc(=O)n3C)c1,inactive
6,Cn1c(=O)[nH]c(=O)c2c1nc(CN(Cc1ccccc1)Cc1ccccc1)n2CCN1CCOCC1,inactive
7,C=CCn1c(=O)n(C)c2c(=O)n(C)c(=O)n(C)c21,inactive
8,Cc1nc2ccc(C(=O)O)cc2[nH]1,inactive
9,O=C(O)C1CCN(C(=O)OCc2ccccc2)CC1,inactive
10,Cc1occc1C(=O)N1CCCc2ccccc21,inactive
11,CCCn1c(=N)n(CC(O)COc2ccccc2OC)c2ccccc21 (stereo not given),7.31 µM (active)
12,CCN(CC)CC1(O)CCN(C(=O)c2ccc(Cl)c(Cl)c2)CC1,inactive
13,S=c1nccc(-c2cc(Cl)sc2Cl)[nH]1,inactive
14,C=CCn1c(SCc2cc(C(=O)OC)c(C)o2)nnc1-c1ccncc1,inactive
15,CC1(C(=O)NS(=O)(=O)Cc2cccc(Cl)c2)CCN1C(=O)Cc1ccc(Cl)cc1Cl (stereo not given),inactive
16,COc1ccccc1C(CNC(=O)c1cccc(NS(=O)(=O)c2ccc(Br)cc2)c1)N(C)C (stereo not given),18.4 µM (active)
17,C/C(=N\NC(=O)C1(C)CC1(Br)Br)c1ccc(C)cc1C (stereo not given),inactive
18,Cc1cc(NC(=O)CCC(=O)N(c2cccc(F)c2)C(C(=O)NC2CCCC2)c2ccncc2)no1 (stereo not given),inactive
19,COCCCNC(=O)/C(C#N)=C/c1c(N2CCCCCC2)nc2ccccn2c1=O,inactive
20,Fc1cc(Br)ccc1NC(=S)Nc1cccnc1,inactive
21,COc1ccc(N2CCN(C(=O)c3cn(C)c4ccc(S(=O)(=O)N5CCOCC5)cc4c3=O)CC2)cc1,inactive
22,Cc1ccc(C(=O)N2CCCC(c3ccccc3)=N2)cc1,inactive
23,Cc1nc2ccccc2n1CC(=O)N/N=C/c1cccs1,inactive
24,COc1ccc(NC(=O)C2COc3ccccc3O2)cc1 (stereo not given),inactive
25,CC(=O)N1CCOc2ccc(S(=O)(=O)N3CCC(C(=O)Nc4ccccc4F)CC3)cc21,inactive
26,COc1ccc(-n2c(SCC(=O)Nc3sc4c(c3C#N)CCCC4)nnc2-c2ccc(O)cc2)cc1,inactive
27,COc1cc(C2OC(c3cc(OC)c(OC)c(OC)c3)C(C)C2C)cc(OC)c1OC (stereo not given),18.4 µM (active)

row,SMILES,Potency
1,Cc1ccc(S(=O)(=O)N(C)CC(=O)OCC(=O)Nc2ccccc2)cc1,inactive
2,COc1cc(/C(=C/c2ccccc2)c2ccccc2)c2c(c1)oc1ccccc12,inactive
3,CNC(=O)c1sc(NCc2ccccc2OC)nc1C,inactive
4,c1ccc2[nH]c(NCCN3CCOCC3)nc2c1,inactive
5,Cc1cc(C)nc(N/N=C/c2ccc([N+](=O)[O-])o2)n1,16.4 µM (active)
6,CCc1cccc(C)c1NS(=O)(=O)c1c(C)nc2sccn2c1=O,inactive
7,COc1cc(NC(=O)CCNC(=O)Cn2ccc3ccccc3c2=O)cc(OC)c1OC,inactive
8,CN(Cc1cccs1)C(=O)Cc1c[nH]c2ccccc12,inactive
9,CC(C)Oc1c(Br)cc(Br)cc1/C=N/NC(N)=S,5.8 µM (active)
10,Cc1ccc(NNC(=O)C2CCC2)cc1C,inactive
11,COc1ccc(OC)c2sc(N3CCN(C(=O)C4COc5ccccc5O4)CC3)nc12 (stereo not given),16.4 µM (active)
12,Cc1nc2cc(NC(=O)NC3CC3)ccc2n1C,inactive
13,c1ccc(CNc2ncnc3[nH]ncc23)cc1,23.1 µM (active)
14,Cc1nnc(-c2ccc(Oc3ccc(C)c(C)c3)c([N+](=O)[O-])c2)o1,9.2 µM (active)
15,CCN1CCN(C(=O)N(Cc2ccc(Cl)cc2)S(=O)(=O)c2ccc(C)cc2)CC1,inactive
16,Cc1ccc(-c2noc(CSc3nnnn3-c3ccccc3)n2)cc1,inactive
17,CC(=O)Nc1ccc(N2C(=O)CC(Sc3nccc(C)n3)C2=O)cc1 (stereo not given),inactive
18,Cc1ccc(C(=O)NC(=S)Nc2ccc(N3CCOCC3)cc2)cc1,29.1 µM (active)
19,CCNC(=S)N1CCC(c2nc3cc(C)c(C)cc3[nH]2)CC1,inactive
20,O=C(O/N=C(/c1ccccc1)c1ccncc1)c1ccccc1[N+](=O)[O-],inactive
21,CN(C)C(=O)c1ccc(-c2cncnc2Nc2ccccc2)cc1,inactive
22,Cc1ccc(-c2cc(C(=O)N/N=C/C=C/c3ccco3)c3ccccc3n2)cc1C,8.2 µM (active)
23,CCOCCCNC(=O)C(NC(=O)Cc1c[nH]c2ccccc12)c1ccc(OC)cc1 (stereo not given),inactive
24,CCC(=O)N(Cc1ccccc1)c1ccccn1,inactive
25,NC(=S)NN=Cc1ccc(OC(=O)COc2cc(Cl)c(Cl)cc2Cl)cn1,5.8 µM (active)
26,COC(=O)C1(C(=O)OC)C/C=C\CN(S(=O)(=O)c2ccccc2[N+](=O)[O-])CCC1,16.4 µM (active)
27,CCCCN1C(=O)C(CC(=O)NCc2cccs2)CC(C(=O)N2CCOCC2)=C1C (stereo not given),inactive

row,SMILES,Potency
1,CC(C)C[C@H](NC(=O)NCCc1ccc(Cl)cc1)C(=O)O,inactive
2,Cc1nc2ccccc2c(=O)n1CCCn1ccnc1,inactive
3,COC(=O)c1ccc(CNC(=O)c2ccc3oc(C(C)C)nc3c2)cc1,inactive
4,CSCCC(NS(=O)(=O)c1ccc2c(c1)oc(=O)n2C)C(=O)NCc1ccccc1 (stereo not given),inactive
5,O=C(NCc1ccccn1)Nc1ccc(F)cc1,inactive
6,CC1(C)CC(=O)C(N=Nc2ccc(S(=O)(=O)N3CCCCCC3)cc2)=C(O)C1,inactive
7,CN(C)CCNC(=O)Cc1ccc([N+](=O)[O-])cc1,inactive
8,NS(=O)(=O)c1ccc(NC(=O)CSc2nnc3c(n2)[nH]c2ccccc23)cc1,inactive
9,O=c1c2ccccc2ncn1CCc1ccncc1,inactive
10,COC(=O)c1c(NC(=O)C2CC(C)=C(C)CC2C(=O)O)sc2c1CCCCC2 (stereo not given),inactive
11,COc1ccc2c(c1)cc1n2CCN=C1NN,inactive
12,Cc1ccc(NC(=O)O/N=C/c2cccc([N+](=O)[O-])c2)cc1,inactive
13,CN(C(=O)c1ccccc1)c1nccnc1C#N,inactive
14,CCCn1nc(C(=O)N2CCCc3ccccc32)c2ccccc2c1=O,18.4 µM (active)
15,CCOc1ccc(N(CC(=O)NC2CCCCCC2)S(=O)(=O)c2c(C)[nH]c(=O)[nH]c2=O)cc1,inactive
16,O=C(NC1=CC(=O)c2ccccc2C1=O)c1ccccc1,1.16 µM (active)
17,CCOC(=O)C1CCN(c2c(Nc3cc(C)cc(C)c3)c(=O)c2=O)CC1,16.4 µM (active)
18,Nc1cc2c(cc1Br)-c1ccc(F)cc1C2=O,inactive
19,CCCC(O)(c1ccc(OC)cc1)C(CN(C)C)c1ccccc1 (stereo not given),inactive
20,CC1CCN(C(=O)/C(=C\c2ccccc2)NC(=O)c2ccccc2)CC1,inactive
21,Cc1ccc(NC(=O)NC2CCCCC2)cc1S(=O)(=O)N1CCOCC1,inactive
22,Cn1c(=O)n(Cc2c(F)cccc2Cl)c(=O)c2c1nc1n2CCN1c1ccc(F)cc1,inactive
23,COc1ccc(C)cc1NC(=S)Nc1ccccc1SC,inactive
24,CN(C)c1nccc(NCc2ccccc2)c1C#N,inactive
25,Cc1cc(C)cc(OCC(=O)Nc2nc3ccc([N+](=O)[O-])cc3s2)c1,inactive
26,O=C(Nc1nnc(CCOCCOCCc2nnc(NC(=O)c3ccco3)s2)s1)c1ccco1,inactive
27,O=C(Nc1ccccc1N1CCCCC1)c1cccc(F)c1,inactive

row,SMILES,Potency
1,COc1ccc2[nH]c3c(c2c1)CCN1C(=O)C(CC(=O)NCc2cccc(C(F)(F)F)c2)C[C@H](C(=O)N2CCOCC2)[C@@]31C (stereo not given in full),inactive
2,C/C(Cn1nnc2ccccc21)=N\OC(=O)c1cc(F)c(F)cc1Cl,inactive
3,CCN1C(=O)[C@H]2[C@@H](c3ccc(C)cc3)N3C(=O)N(c4cccc(Br)c4)C(=O)[C@@]3(CC)[C@H]2C1=O,inactive
4,O=C(Oc1cccc(N2C(=O)C3C4c5ccccc5C(c5ccccc54)C3C2=O)c1)c1ccco1 (stereo not given),29.1 µM (active)
5,COc1ccc(OC)c(NC(=O)CN2CCCN(Cc3cc(C)ccc3C)S2(=O)=O)c1,18.4 µM (active)
6,O=C(Nc1cnccn1)c1cccnc1,inactive
7,CCC1([N+](=O)[O-])COC(c2ccc(C)cc2)OC1 (stereo not given),inactive
8,CC(=O)N1C(=O)C2(Nc3ccccc3N2)c2ccccc21,inactive
9,CCCc1cc(=O)[nH]c(SCC(=O)c2c(N)n(CC(C)C)c(=O)n(C)c2=O)n1,inactive
10,CS(=O)(=O)c1ccc(Cl)c(NC(=O)COC(=O)c2ncc(Cl)c(Cl)c2Cl)c1,inactive
11,Cn1c(SCC(=O)N2CCOCC2)nnc1-c1ccc(NC(=O)c2ccccc2F)cc1,inactive
12,Cc1cccc(NS(=O)(=O)c2cc(Cl)ccc2Cl)n1,inactive
13,CCc1ccc(NC(=O)CS(=O)CC(=O)NCCCc2ccccc2)cc1 (stereo not given),inactive
14,Cc1ccc(CNC(=O)COc2ccc3c(c2)CCC3)cc1,inactive
15,COC(=O)c1ccc(NC(=O)C23CC4CC(C2)CC(n2cnc(Cl)n2)(C4)C3)cc1,16.4 µM (active)
16,COc1ccc(C(=O)COC(=O)CN2C(=O)C3CC=CCC3C2=O)c(OC)c1 (stereo not given),inactive
17,Cc1nnc(SCCCn2c(N3CCCCC3)nc3c2c(=O)[nH]c(=O)n3C)s1,inactive
18,Cc1ccc(Nc2nc(CSc3nnc(-c4ccncc4)n3-c3ccccc3C)cs2)cc1,11.6 µM (active)
19,C/C(=N\NC(=O)CCn1nc(C)cc1C)C(C)(C)C,inactive
20,O=C(Cc1ccc(F)cc1)N1CCN=C1SCc1cccc([N+](=O)[O-])c1,inactive
21,CCOc1ccc(NC(=O)C2CC(=O)N=C(N)S2)cc1 (stereo not given),inactive
22,Cc1ccc(C(=O)Nc2ccc(NC(=O)c3cccs3)cc2)c(C)c1,inactive
23,CC1(C(=O)OCC(=O)Nc2ncc(Cl)cc2Cl)CC1(Cl)Cl (stereo not given),inactive
24,CC(=O)c1nn(-c2ccccc2)c(=Nc2ccccc2)cc1C,inactive
